GPR151 activ: activators of human GPR151, primary screen, cell-based, PathHunter beta-arrestin, luminescence | PathHunter beta-arrestin GPR151 cells | AID 1508602, 2020 | 650,000 tested, 1% active | activation, % at 11.2 µM | G-protein coupled receptor 151 (Homo sapiens), Q8TDV0; in the data active = activation above about 4.9%
Target sequence (Q8TDV0 whole entry, looked up): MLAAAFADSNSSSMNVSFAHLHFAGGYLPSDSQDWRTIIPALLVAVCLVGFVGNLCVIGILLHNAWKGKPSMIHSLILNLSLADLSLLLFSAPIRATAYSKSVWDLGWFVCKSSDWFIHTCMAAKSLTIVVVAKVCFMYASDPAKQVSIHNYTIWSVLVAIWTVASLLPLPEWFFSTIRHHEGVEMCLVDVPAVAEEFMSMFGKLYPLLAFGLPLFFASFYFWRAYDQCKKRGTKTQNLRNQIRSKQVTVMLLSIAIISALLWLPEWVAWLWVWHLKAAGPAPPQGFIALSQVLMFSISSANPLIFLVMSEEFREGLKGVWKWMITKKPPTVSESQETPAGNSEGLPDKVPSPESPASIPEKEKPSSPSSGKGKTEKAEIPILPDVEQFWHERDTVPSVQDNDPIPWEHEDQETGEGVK
FBW7 act: FBW7 E3 ligase activators, primary screen, biochemical, AlphaScreen, human. F-box/WD repeat-containing protein 7 (Homo sapiens), Q969H0. AlphaScreen FBW7–phospho-cyclin E peptide binding, activator screen. normalized activity (activation), % at 26.1 µM. 650,000 tested, 0.13% active. AID 1259310, 2017; in the data active = normalized activity above about 1.9%;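 note: purified mutant Fbw7 with reduced substrate affinity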
MITF inh: MITF inhibitors, primary screen, biochemical, AlphaScreen, human; inhibition, % at 2.6 µM; 650,000 tested, 0.91% active; AlphaScreen MITF homodimerization, bead proximity signal; AID 1259374, 2018; in the data active = inhibition above about 50%
TEAD-YAP inh: TEAD-YAP interaction inhibition, primary screen, TEAD-YAP interaction inhibitor project, luminescence, HEK-TIYL cells; TEAD-Gal4/YAP UAS-luciferase luminescence; inhibition, % at 9.12 µM; 640,000 tested, 1.4% active; AID 1259422, 2018; in the data active = inhibition above about 32%
MITF inh conf: MITF inhibitors, retest of hits, confirmation, biochemical, AlphaScreen, triplicate. shares compounds with MITF inh. AlphaScreen MITF homodimerization, biotin/His-MITF beads. inhibition, % at 2.6 µM. 4,700 tested, 16% active;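 active = inhibition above a cutoff derived from the DMSO control wells, cut at about 28% in these data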;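 note: inhibitors lower the bead chemiluminescence by keeping MITF from dimerizing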
AlphaScreen DR: AlphaScreen optical interference compounds, dose response, counter-screen, biochemical, HTS | 480 tested, 6% active | shares compounds with MITF inh | IC50, µM | AlphaScreen optical interference counterscreen, cell-free; call rule not given here
AlphaScreen intf2: AlphaScreen optical interference compounds, counter-screen for MITF inhibitor project, biochemical, triplicate. inhibition, % at 2.6 µM. AID 1259376, 2018. 4,700 tested, 7.6% active. shares compounds with MITF inh. LysRS AlphaScreen counterscreen, signal interference;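 active = inhibition above a cutoff derived from the DMSO control wells, cut at about 30% in these data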
GPR151 conf act: GPR151 activators, triplicate retest, confirmation, cell-based, PathHunter beta-arrestin, luminescence. 6,700 tested, under 10 active. activation, % at 11.2 µM. GPR151 PathHunter beta-arrestin cells, 90 min; % of EA-reagent control over plate median. shares compounds with GPR151 activ. AID 1508609, 2020;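 active = mean percent activation across replicates above the confirmation screen cutoff of 4.91%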
GPR119 counter: GPR119 activators in beta-arrestin cells, counter-screen for GPR151 activator project, cell-based, PathHunter beta-arrestin, luminescence, triplicate | 6,700 tested, 0.3% active | 90 min; 0 = compound-well median, 100 = enzyme-acceptor control | shares compounds with GPR151 activ | activation, % at 11.2 µM;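 active = mean percent activation in the counterscreen above 29.09%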;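 note: counterscreen on off-target GPR119 to flag nonselective hits from the GPR151 activator screen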
Hits are given with their value. A selection: hits, their analogues and other compounds. The true share with any hit is near 3.5%.

`COc1ccccc1OCCn1cc(C(=S)N2CCOCC2)c2ccccc21` gave GPR151 activ inactive, FBW7 act inactive, MITF inh inactive and TEAD-YAP inh inactive.
C=CCC1(CC=C)CCCCN1C(=O)CC1C(=O)NCCN1Cc1ccoc1 (stereo not given) was read as GPR151 activ 6.4, FBW7 act inactive, MITF inh 79.7, TEAD-YAP inh inactive, MITF inh conf inactive, AlphaScreen intf2 inactive, GPR151 conf act inactive and GPR119 counter inactive.
For Cc1csc(SCc2cc(=O)c(OC(=O)c3ccc(Cl)cc3)co2)n1 the results were GPR151 activ inactive, FBW7 act inactive, MITF inh inactive and TEAD-YAP inh inactive.
CCCCCCOc1ccc(OC(=O)c2cccc(I)c2)cc1 was read as GPR151 activ inactive, FBW7 act inactive, MITF inh inactive and TEAD-YAP inh inactive.
For O=C(NN=C1CCCC1)c1[nH]ncc1I the results were GPR151 activ inactive, FBW7 act inactive, MITF inh inactive and TEAD-YAP inh inactive.
CCn1ccnc1CN1CCN(Cc2cccc(OC)c2)C(CCO)C1 (stereo not given) was read as GPR151 activ 17.6, FBW7 act inactive, MITF inh 52.9, TEAD-YAP inh inactive, MITF inh conf 28.4, AlphaScreen DR inactive, AlphaScreen intf2 inactive, GPR151 conf act inactive and GPR119 counter inactive.
`COCC(C)NC(=O)c1ccc(Cl)c([N+](=O)[O-])c1` (stereo not given) gave GPR151 activ inactive, FBW7 act inactive, MITF inh inactive and TEAD-YAP inh inactive.
`O=C1CCCN1CCCNc1cc(N2CCOCC2)ncn1` gave GPR151 activ inactive, FBW7 act inactive, MITF inh inactive and TEAD-YAP inh inactive.
For Brc1ccccc1CN1CCN(Cc2ccco2)CC1 the results were GPR151 activ inactive, FBW7 act inactive, MITF inh 78, TEAD-YAP inh inactive, MITF inh conf inactive and AlphaScreen intf2 inactive.
CCCOC(=O)c1ccc(NC(=O)c2ccc(C(C)(C)C)cc2)cc1 was read as GPR151 activ inactive, FBW7 act inactive, MITF inh inactive and TEAD-YAP inh inactive.
Screening COc1ccc(CN2CCc3nc(SCc4nc(-c5ccccc5)oc4C)[nH]c(=O)c3C2)cc1 returned GPR151 activ inactive, FBW7 act inactive, MITF inh inactive and TEAD-YAP inh inactive.
`COc1ccccc1NC(=O)c1ccccc1NS(=O)(=O)c1ccc(C)cc1` gave GPR151 activ inactive, FBW7 act inactive, MITF inh inactive and TEAD-YAP inh inactive.
COc1ccc(C(=O)Nc2cccc(-c3nc4ncccc4o3)c2C)cc1[N+](=O)[O-] was read as GPR151 activ inactive, FBW7 act inactive, MITF inh inactive and TEAD-YAP inh inactive.
`COc1ccc(C(=O)NCCc2c(C)[nH]c3c(C)ccc(F)c23)cc1OC` gave GPR151 activ inactive, FBW7 act inactive, MITF inh inactive and TEAD-YAP inh inactive.
COc1cc(OC)c(OC)cc1CN1CCC(N2CCCCC2)CC1 was read as GPR151 activ 6.1, FBW7 act inactive, MITF inh 59.8, TEAD-YAP inh inactive, MITF inh conf inactive, AlphaScreen intf2 inactive, GPR151 conf act inactive and GPR119 counter inactive.
`COc1cc(C(=O)N2CCN(Cc3ccccc3C(F)(F)F)CC2)cc(OC)c1OC` gave GPR151 activ 12.0, FBW7 act inactive, MITF inh 59.1, TEAD-YAP inh inactive, MITF inh conf inactive, AlphaScreen intf2 inactive, GPR151 conf act inactive and GPR119 counter inactive.
CCCCN1C(=O)C(=O)N(CC(=O)Nc2cc(C(C)(C)C)ccc2OC)C1=O was read as GPR151 activ inactive, FBW7 act inactive, MITF inh inactive and TEAD-YAP inh inactive.
`Cc1cc(O)c2c(c1)Cc1cccc(O)c1C2=O` gave GPR151 activ 5.4, FBW7 act inactive, MITF inh 115.8, TEAD-YAP inh inactive, MITF inh conf 115.4, AlphaScreen DR inactive, AlphaScreen intf2 inactive, GPR151 conf act inactive and GPR119 counter inactive.
C=CCNCCOCCOc1ccc(OCC)cc1 was read as GPR151 activ 6.0, FBW7 act inactive, MITF inh 51.4, TEAD-YAP inh inactive, MITF inh conf 48.9, AlphaScreen DR inactive, AlphaScreen intf2 inactive, GPR151 conf act inactive and GPR119 counter inactive.
`O=S(=O)(/N=C(\Nc1nccs1)c1ccccc1)c1cccs1` gave GPR151 activ inactive, FBW7 act inactive, MITF inh inactive and TEAD-YAP inh inactive.
O=C(Cn1ncc2c(=O)oc3ccccc3c21)N1CCN(c2ccccc2)CC1 was read as GPR151 activ inactive, FBW7 act inactive, MITF inh inactive and TEAD-YAP inh inactive.
Screening O=S(=O)(NCC12CC3CC(CC(C3)C1)C2)c1cccc2nsnc12 returned GPR151 activ inactive, FBW7 act inactive, MITF inh inactive and TEAD-YAP inh inactive.
Screening O=C(CN1CCC(N2CCCCC2)CC1)Nc1ccccc1O returned GPR151 activ 5.7, FBW7 act inactive, MITF inh 52.2, TEAD-YAP inh inactive, MITF inh conf inactive, AlphaScreen intf2 inactive, GPR151 conf act inactive and GPR119 counter inactive.
For N#Cc1nc(COc2ccccc2Cl)oc1NCCCn1ccnc1 the results were GPR151 activ 18.5, FBW7 act inactive, MITF inh 96.2, TEAD-YAP inh inactive, MITF inh conf inactive, AlphaScreen intf2 inactive, GPR151 conf act inactive and GPR119 counter inactive.
Screening CC(C)c1ccc(OCCOCCN2CCN(C)CC2)cc1 returned GPR151 activ inactive, FBW7 act inactive, MITF inh 59, TEAD-YAP inh inactive, MITF inh conf inactive and AlphaScreen intf2 31.
Screening Clc1cccc(CN2CCOCC2)c1Cl returned GPR151 activ 9.9, FBW7 act inactive, MITF inh 60.0, TEAD-YAP inh inactive, MITF inh conf inactive, AlphaScreen intf2 inactive, GPR151 conf act inactive and GPR119 counter inactive.
